Assay results published in PubChem BioAssay (NCI).
About 83,000 compounds went through this panel and 20% of them were active in at least one assay; those are over-represented in the sample as a whole.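 Values shown are percent growth following 48 h exposure of cells in 96-well plates to a single concentration of compound; below 10 was considered active.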 A number with no mark means an inactive call. The source made the active and inactive calls.

These compounds were tested on MDA-MB-468 breast (assay: NCI-60 one-dose screen, 48 h (100 = growth as untreated, 0 = no growth, -100 = all killed)). Details: 10 µM unless noted.

For `O=C1/C(=C\c2cccn2Cc2ccc(F)cc2)c2ccccc2N1c1c(Cl)cccc1Cl`, which growth is on record?
The growth was 9.21% (active).

For `COc1ccc(Sc2ccc3[nH]c(=O)nc(N)c3c2)cc1`, which growth is on record?
The growth was 92.7%.

Which growth does the source give for `Cc1onc(-c2ccccc2)c1C(=O)N/N=C/c1cc(Cl)cc(Cl)c1O` here?
The growth was 24.7%.

`COc1cc(/C=C/C(=O)c2ccc(C)cc2)ccc1Oc1nc(NCCO)nc(N2CCOCC2)n1` was tested. Which growth did it give?
Its growth is 27.2%.

With `COc1ccc(C(=O)Nc2ccc3nc(N4CCCCC4)cc(C)c3c2)cc1OC` as the compound, how does the growth read?
Its growth is 73.6%.

For `CCCCc1c(CCC)c(=N)c2ccccc2n1C`, which growth is on record?
Its growth is 74.2%.

Which growth does the source give for `COc1cc2cc(CN3CCN(c4nccc(-c5ccc6ccccc6c5)n4)CC3)c(=O)[nH]c2cc1OC` here?
Its growth is 51.4%.

For `c1ccc(/C(=N\N=C(/c2ccccc2)c2cccs2)c2cccs2)cc1`, which growth is on record?
Its growth is 105%.

`O=c1[nH]c(=O)n(C2CC(O)C(CO)O2)cc1CO` (stereo not given) was tested. Which growth did it give?
Its growth is 101%.

Which growth does the source give for `COc1ccc(-c2nsc3c2NC(=O)CC3c2cccc(Cl)c2)cc1` (stereo not given) here?
The growth was -6.39% (active).

How did the growth turn out when `O=C(CCc1nnc2sc(COc3ccccc3)nn12)c1nc2ncccc2[nH]1` was run?
The growth was 100%.

How did the growth turn out when `Nc1ncnc(Nc2ccccc2)n1` was run?
The growth was 108%.

With `CC[N+](CC)=c1sc2c(s1)C(c1ccc(Cl)cc1)Oc1ccc(Cl)cc1-2` (stereo not given) as the compound, how does the growth read?
The growth was -4.17% (active).

Which growth does the source give for `COc1cc(Nc2ncc(F)c(Nc3ccc4c(n3)N(COP(=O)(O)O)C(=O)C(C)(C)O4)n2)cc(OC)c1OC` here?
Its growth is 6.8% (active).

For `COC(=O)C1(C)CCC[C@]2(C)[C@H]3C[C@H]4C(C(C)C)=C[C@]3(CC[C@@H]12)[C@H]1[C@@H]4[C@@H](OCC#CCN2CCOCC2)CC[C@@H]1OCC#CCN1CCOCC1` (stereo not given in full), which growth is on record?
Its growth is 80%.

With `C=C(C)[C@@H]1CC[C@]2(COC(=O)c3cccnc3)CC[C@]3(C)[C@H](CC[C@@H]4[C@@]5(C)CCCN(C(=O)c6cccnc6)C(C)(C)[C@@H]5CC[C@]43C)[C@@H]12` as the compound, how does the growth read?
Its growth is 23.3%.

`CC(=O)NNC(=S)N/C=C/c1c(C)ccc([N+](=O)[O-])c1[N+](=O)[O-]` was tested. Which growth did it give?
The growth was 98.8%.

`O=C1CCc2c(sc3[nH]c(=S)n(Cc4ccc(Cl)cc4)c(=O)c23)C1` was tested. Which growth did it give?
The growth was -18.7% (active).

For `COc1cc(/C=C/c2c(C(C)=O)c(C)nc3ccccc23)cc(OC)c1OC`, which growth is on record?
The growth was -4.86% (active).

Which growth does the source give for `CC(C(C(=O)N1CCCCC1)N1CCCCC1)N1CCCCC1` (stereo not given) here?
Its growth is 115%.

With `c1coc([C@@H]2C[C@@H]3Cc4ccc5ccccc5c4N2O3)c1` as the compound, how does the growth read?
Its growth is 89.7%.

Which growth does the source give for `COC(=O)[C@@H](C)CNS(=O)(=O)N(c1cc(C(F)(F)F)cc(C(F)(F)F)c1)C1CCN(Cc2ccc(F)cc2)CC1` here?
Its growth is 23.6%.

How did the growth turn out when `NC(=N\N=C/c1ccc(Cl)cc1Cl)/C(N)=N\N=C/c1ccc(Cl)cc1Cl` was run?
The growth was 62.8%.

`COc1ccc(NS(=O)(=O)c2ccc(-c3cnc(C4CC4)o3)cc2)cc1Cl` was tested. Which growth did it give?
The growth was 9.75% (active).

For `COc1ccc(/C=N/C2=C(C#N)C(c3ccc(N(C)C)cc3)c3ccc4ccccc4c3O2)cc1` (stereo not given), which growth is on record?
Its growth is 84.3%.

For `O=S(=O)(NCCCNc1nccc(-c2c(-c3cccc(O)c3)nc3occn23)n1)c1ccc(F)cc1`, which growth is on record?
The growth was 100%.

How did the growth turn out when `CCOC(=O)/C(C#N)=C(/CC)OCC` was run?
The growth was 113%.

Which growth does the source give for `O=C1C=CC(=O)C2=C1CCCC2` here?
Its growth is 61.5%.

How did the growth turn out when `O=C1c2ccccc2-c2c1c1ccncc1c(=O)n2CCCn1ccnc1` was run?
The growth was 28%.

With `NCCCNc1nc2ccccc2c2c(=O)c3cc(C(F)(F)F)ccc3sc12` as the compound, how does the growth read?
The growth was -49.1% (active).

For `OCCNc1nc(NCCO)nc(Nc2ccc(C3=NN(c4cc(Cl)cc(Cl)c4)C(c4ccc(Cl)cc4)C3)cc2)n1` (stereo not given), which growth is on record?
Its growth is -5.79% (active).

Which growth does the source give for `Nc1nc(Nc2ccccc2SSc2ccccc2Nc2nc(N)nc(-c3cccc(Br)c3)n2)nc(-c2cccc(Br)c2)n1` here?
Its growth is 95.4%.

With `N#Cc1c2ccccc2c2n1-c1ccccc1OC(c1ccccc1)C2=O` (stereo not given) as the compound, how does the growth read?
Its growth is 65.7%.

For `Cc1ccccc1NC(=O)CN(C)C`, which growth is on record?
Its growth is 107%.

With `CCOC(=O)c1sc2ncnc(Nc3ccc(NC(=O)Nc4ccc(Cl)cc4)cc3)c2c1C` as the compound, how does the growth read?
The growth was 68.9%.

With `CN1/C(=C\C(I)C(I)C2=[N+](C)c3ccccc3C2(C)C)C(C)(C)c2ccccc21` (stereo not given) as the compound, how does the growth read?
Its growth is -17.6% (active).

`c1ccc(CCSc2ncnc3nc[nH]c23)cc1` was tested. Which growth did it give?
The growth was 49%.

Which growth does the source give for `COc1ccc(-c2nc(/C=C3\C(=O)N(C)c4ccccc43)c3ccccn23)cc1` here?
The growth was 98.5%.

With `COc1cc2nc(-c3ccc(C#N)cc3)[nH]c(=O)c2cc1OC` as the compound, how does the growth read?
The growth was 113%.

Which growth does the source give for `O=C(Nc1ccc(F)cc1)c1cc(-c2ccc(F)cc2F)ccc1O` here?
Its growth is -7.21% (active).
